Screening data (PubChem)
FPRL1 ligand: binds the human formylpeptide receptor-like-1 FPRL1 | FPRL1-expressing cells, fluorescent ligand binding inhibition, flow cytometry | inhibition, % (test concentration not listed) | 24,000 compounds, 0.3% hits | AID 441;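 note: 0% = buffer alone and 100% = receptor blocker peptide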
Jurkat autofluor: compound fluoresces in Jurkat cells, VLA-4 screen interference; compound autofluorescence, flow cytometry; hits give high values; 1 = vehicle-only cell background; fluorescence ratio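 (tested at 10 µM compound in the well)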; 24,000 compounds, 0.61% hits;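 active = fluorescence ratio above 2.44, which is 1 plus 3 SD of all ratios; inconclusive = signal too bright to measure linearly, ratio around 10 or more; inactive = fluorescence ratio below 2.44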;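 note: green fluorescence of cells measured with 488 nm excitation and 530 nm emission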
VLA-4 allo ag: allosterically activates the human VLA-4 integrin | P13612 | Jurkat cells, LDV-FITC binding, flow cytometry | activation, % at 10 µM (by protocol) | 24,000 tested, under 10 active;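 active = fluorescent ligand binding to cells raised by more than 40% of the manganese-induced maximum; inconclusive = compound's own fluorescence above 85% of the ligand control signal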;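 note: 0% = ligand binding without compound and 100% = manganese-stimulated maximal binding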
Target sequence (P13612 whole entry, looked up): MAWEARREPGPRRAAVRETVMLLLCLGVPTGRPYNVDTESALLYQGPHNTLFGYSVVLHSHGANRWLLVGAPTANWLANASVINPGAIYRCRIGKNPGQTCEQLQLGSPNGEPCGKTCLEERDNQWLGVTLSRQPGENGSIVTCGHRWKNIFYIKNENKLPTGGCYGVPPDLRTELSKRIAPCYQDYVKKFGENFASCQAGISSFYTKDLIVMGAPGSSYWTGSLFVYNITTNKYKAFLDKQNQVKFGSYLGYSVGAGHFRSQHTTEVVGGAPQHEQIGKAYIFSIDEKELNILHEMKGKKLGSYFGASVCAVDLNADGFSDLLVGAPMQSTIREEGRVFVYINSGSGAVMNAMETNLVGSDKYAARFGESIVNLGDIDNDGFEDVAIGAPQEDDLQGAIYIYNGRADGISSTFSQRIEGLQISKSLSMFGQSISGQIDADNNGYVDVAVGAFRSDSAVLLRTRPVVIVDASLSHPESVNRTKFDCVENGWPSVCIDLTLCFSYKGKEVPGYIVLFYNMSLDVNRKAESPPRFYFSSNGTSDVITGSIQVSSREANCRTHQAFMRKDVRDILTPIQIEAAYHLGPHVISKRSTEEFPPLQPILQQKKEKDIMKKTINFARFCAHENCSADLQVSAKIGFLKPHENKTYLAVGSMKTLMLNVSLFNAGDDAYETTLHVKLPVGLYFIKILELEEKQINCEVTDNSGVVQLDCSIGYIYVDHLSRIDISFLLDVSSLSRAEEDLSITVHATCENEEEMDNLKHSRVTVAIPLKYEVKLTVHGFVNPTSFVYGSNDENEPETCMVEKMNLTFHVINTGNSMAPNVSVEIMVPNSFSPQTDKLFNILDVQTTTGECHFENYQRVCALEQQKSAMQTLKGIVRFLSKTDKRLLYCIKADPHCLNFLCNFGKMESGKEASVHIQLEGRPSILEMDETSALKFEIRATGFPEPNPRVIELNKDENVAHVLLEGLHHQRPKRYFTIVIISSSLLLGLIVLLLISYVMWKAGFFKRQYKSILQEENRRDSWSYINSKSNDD
VLA-4 antagonist: blocks LDV-FITC ligand binding to Mn2+-activated human VLA-4 integrin | P13612 | Jurkat cells, LDV-FITC binding with Mn2+, flow cytometry; 100% = Mn2+-driven binding gain fully reversed | inhibition, % at 10 µM (by protocol) | 24,000 compounds, 0.2% hits | AID 529;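 active = inhibition above 50%; inconclusive = compound itself fluorescent, judged against control cell fluorescence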;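 note: 0% = Mn2+ stimulated cells lacking compound and 100% = ligand binding without Mn2+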
Prostate diff: LNCaP prostate cell differentiation activation; flow cytometry side scatter, 4 d; side scatter shift, % at 10 µM; 24,000 compounds, 0.56% hits;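 active = side scatter shift above 30%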;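 note: androgen-responsive LNCaP prostate cancer cells in charcoal-stripped serum medium; percent of cells past a gate set so DMSO wells show 10% shift; higher shift means more granular cells and more differentiation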
FPR ligand: binds the human formylpeptide receptor FPR. 24,000 compounds, 0.74% hits. FPR-expressing cells, fluorescent ligand binding, flow cytometry. P21462. inhibition, % (test concentration not listed). AID 440;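 note: 0% = buffer wells and 100% = receptor blocker peptide wells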
Numbers without * were called inactive; ? = inconclusive; . = not tested or not shown. An excerpt weighted towards active compounds, which were near 2.4% of everything screened. Cut-off read from the data, not from the text of the source, unless noted: active = inhibition above about 30%; inconclusive = no clear call, values can overlap the other calls; inactive = below that.

SMILES	FPRL1 ligand	Jurkat autofluor	VLA-4 allo ag	VLA-4 antagonist	Prostate diff	FPR ligand
CC1CC(C)CN(CCCNC(=O)CNC(=O)Cn2ccc3ccccc3c2=O)C1 (configuration not stated)	0.2	1.07	0.0	-6.0	9.0	0.9
Cc1c(C(=O)N2CCN(c3ccccc3F)CC2)sc2ncn(CC(=O)N3CCOCC3)c(=O)c12	-8.1	0.84	18.0	-8.0	4.0	9.4
CC1CCCN(C(=O)Cn2c(-c3nonc3N)nc3ccccc32)C1 (configuration not stated)	-2.5	3.04*	?	?	12.0	1.1
COCCCN1C(=O)C(O)=C(C(=O)c2ccco2)C1c1ccccc1 (configuration not stated)	0.6	.	.	.	.	42.9*
CCOc1cccc(C(=O)N(Cc2ccc(F)cc2)C2CCS(=O)(=O)C2)c1 (configuration not stated)	-0.3	1.11	-7.0	-8.5	6.0	2.9
COCCN1C(=O)C(=O)/C(=C(/O)c2ccc(OCC(C)C)cc2)C1c1cccnc1 (configuration not stated)	-2.2	.	.	.	.	8.5
O=C(C1=C(O)C(=O)N(CCc2ccccc2)C1c1cccnc1)c1ccco1 (configuration not stated)	-2.9	.	.	.	.	29.8
CC(NC(=O)Cc1cccs1)C(c1cccs1)N1CCN(c2ccccc2)CC1 (configuration not stated)	-1.5	1.07	-4.0	17.0	3.0	0.6
COc1ccc(-c2cc(N)n(S(=O)(=O)c3c(F)c(F)c(F)c(F)c3F)n2)cc1OC	-5.5	1.01	4.0	6.0	2.0	-3.5
Cc1ccc(/C=c2\s/c(=C(/C#N)C(=O)N3CCCC3)n(Cc3ccco3)c2=O)s1	3.9	1.63	?	?	9.0	16.0
COc1ccc(-n2cc(-c3ccccc3)c3c(N4CCN(CCO)CC4)ncnc32)cc1	-1.8	1	-5.3	8.3	44.0*	4.7
CC(C)Oc1ccc(C2C(C(=O)c3ccco3)=C(O)C(=O)N2Cc2cccnc2)cc1 (configuration not stated)	-2.2	.	.	.	.	16.5
CC(=O)C(Sc1nc(-c2ccco2)nc2c1c(=O)n(C)c(=O)n2C)C(=O)N(C)C (configuration not stated)	-3.2	1	0.0	-8.0	6.0	-2.2
CC1(C)CC(=O)c2cc(OCC(=O)NCCCN3CCN(c4ccccc4F)CC3)ccc2O1	-2.3	1.06	-5.5	7.8	30.0*	3.6
CCOc1ccc(C2C(C(=O)OC)=C(C)N=C3SCCC(=O)N32)cc1OCC (configuration not stated)	4.6	1.07	-3.0	6.0	9.0	2.0
COc1cc2c3c(c1)/C(=C1/SC(NC(C)=O)=NC1=O)C(=O)N3C(C)(C)C=C2C	10.8	1.01	7.0	-5.0	8.0	30.3*
COc1cccc(C2C(C(=O)c3cccs3)=C(O)C(=O)N2CCCn2ccnc2)c1OC (configuration not stated)	-1.4	1.01	-2.0	-10.5	13.0	32.4*
O=C(NCc1ccc(Cl)cc1)c1noc2c1CCCCC2	2.2	1.1	-2.3	4.4	8.0	4.7
COC(=O)c1ccccc1NC(=O)c1cc(-c2ccc(OC)c(OC)c2)on1	2.7	1.08	0.7	-6.3	15.0	-6.8
O=c1cc(N2CCN(Cc3ccccc3)CC2)[nH]c(=O)n1Cc1ccc(F)cc1	4.3	1.03	5.0	-9.0	20.0	6.3
Cc1nc(C)c(C(=O)C2=C(O)C(=O)N(CCCn3ccnc3)C2c2ccc(Cl)cc2)s1 (configuration not stated)	23.7	.	.	.	.	38.3*
CCOC(=O)c1ccccc1NC(=O)Cn1c(-c2nonc2N)nc2ccccc21	-1.9	1.32	?	?	32.0*	3.8
CCOC(=O)c1c(NC(=O)c2cc(C3CC3)on2)sc2c1CCCC2	58.2*	1.04	1.0	-5.0	11.0	9.6
Cc1ccc(C2C(C(=O)c3sc(C)nc3C)=C(O)C(=O)N2CCN2CCOCC2)o1 (configuration not stated)	25.6	.	.	.	.	35.3*
CCn1c(=O)cc(SCC(=O)NCCCN2CCN(c3ccccc3F)CC2)c2ccccc21	7.1	1.14	-1.0	17.0	49.0*	-13.1
CCOc1cc(C2NC(=O)N(C)C(C)=C2C(=O)OC)cc(Br)c1O (configuration not stated)	-12.0	4.35*	?	?	10.0	-5.9
